# A selection: hits, their analogues and other compounds. The true share with any hit is near 6.9%.
# HP1b chromo inh: HP1-beta chromodomain-methylated histone interaction inhibition; P83916; AlphaScreen HP1-beta / biotin-H3K9me3 peptide binding; Potency, µM (titrated, usually from 114 µM), for the others: at the highest dose activity change, negative = inhibition, usual class: inhibitors; 390,000 compounds, 0.56% hits; AID 540317; also: nearly all actives have a fitted effect of over 70% in size
# Target sequence (P83916 whole entry, looked up): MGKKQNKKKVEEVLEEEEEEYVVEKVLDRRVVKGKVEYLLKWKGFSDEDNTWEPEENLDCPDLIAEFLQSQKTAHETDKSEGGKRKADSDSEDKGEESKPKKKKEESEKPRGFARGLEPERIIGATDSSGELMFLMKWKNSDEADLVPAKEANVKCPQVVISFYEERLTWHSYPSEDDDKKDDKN
#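 AlphaScreen: HP1-beta (50 nM) preformed 30 min with biotin-H3(1-18)K9me3 peptide (50 nM) in PBS pH 7.4, 0.01% Tween-20. Compound added for 30 min at RT, then streptavidin donor/nickel chelate acceptor beads (10 ug/mL) for 30 min.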
# BAZ2B block: blocks human BAZ2B | Q9UIF8 | AlphaScreen BAZ2B-H3K14Ac peptide displacement | Potency, µM (series often up to 114 µM), for the others: at the top dose activity change, negative = inhibition, most hits filed as inhibitors | 360,000 compounds, 4.4% hits; also: % is scaled to controls: 0 for no effect and ±100 for the full control effect; nearly all actives have a fitted effect of over 60% in size
#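 AlphaScreen displacement of biotin-H3(5-23)K14Ac peptide (50 nM final) from BAZ2B (50 nM final) in PBS pH 7.4, 0.01% Tween-20; complex preformed 30 min RT, then compounds (top 110 uM) 30 min RT, beads 20 min dark.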
# JMJD2A Tudor inh: JMJD2A Tudor domain (human) inhibition | O75164 | 390,000 compounds, 4.4% hits | AlphaScreen JMJD2A-Tudor / H3K4me3 peptide binding | Potency, µM (highest dose often 114 µM), for the others: top-dose activity change, negative = inhibition, usual class: inhibitors; also: % is scaled to controls: 0 for no effect and ±100 for the full control effect; nearly all actives have a fitted effect of over 50% in size
# L3MBTL1 inh: L3MBTL1 (human) inhibition; Q9Y468; AlphaScreen L3MBTL1–H3K9me1 peptide binding; Potency, µM (highest dose often 57.1 µM), inactives show at the top dose activity, negative = inhibition, actives largely listed as inhibitors; 230,000 compounds, 0.66% hits; AID 485360; also: % is scaled to controls: 0 for no effect and ±100 for the full control effect; nearly all actives have a fitted effect of over 60% in size
#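 L3MBTL1 50 nM + b-AHA-H3(1-15)K9me1 75 nM, 30 min RT; compound added, 30 min RT; streptavidin donor/Ni-chelate acceptor beads 10 ug/mL each final, 30 min RT dark; AlphaScreen read.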
# PLK1 PBD block: PLK1 (human) polo-box domain binding inhibition; Plk1 PBD binding of FITC phosphopeptide, fluorescence polarization; AID 720504; 360,000 compounds, 2.8% hits; P53350; Potency, µM, without a hit: max response, negative = inhibition, usual class: inhibitors; also: series mostly up to about 57 µM; % is scaled to controls: 0 for no effect and ±100 for the full control effect; nearly all actives have a fitted effect of over 65% in size
# Target sequence (P53350 whole entry, looked up, the tested form may be a part): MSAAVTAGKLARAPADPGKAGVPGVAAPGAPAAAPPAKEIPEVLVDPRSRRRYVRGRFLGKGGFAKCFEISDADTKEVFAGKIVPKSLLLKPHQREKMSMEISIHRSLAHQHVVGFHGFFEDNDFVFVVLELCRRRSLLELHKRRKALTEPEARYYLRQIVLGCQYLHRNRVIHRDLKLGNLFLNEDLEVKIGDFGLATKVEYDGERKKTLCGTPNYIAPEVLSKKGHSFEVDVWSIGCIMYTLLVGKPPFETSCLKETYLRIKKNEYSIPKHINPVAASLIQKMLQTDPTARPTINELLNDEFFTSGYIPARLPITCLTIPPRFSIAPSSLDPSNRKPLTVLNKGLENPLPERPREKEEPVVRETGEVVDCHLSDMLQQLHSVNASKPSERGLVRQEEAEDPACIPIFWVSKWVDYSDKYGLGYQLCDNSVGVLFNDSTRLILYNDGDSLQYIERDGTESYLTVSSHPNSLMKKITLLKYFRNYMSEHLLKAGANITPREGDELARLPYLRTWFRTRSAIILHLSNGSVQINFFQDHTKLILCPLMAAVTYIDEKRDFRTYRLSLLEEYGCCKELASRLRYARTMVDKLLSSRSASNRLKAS
# VDR inh: vitamin D3 receptor (human) inhibition; AID 504847; P11473; 400,000 compounds, 0.93% hits; VDR-SRC2-3 peptide fluorescence polarization, 2 h; Potency, µM, without a hit: max response, negative = inhibition, usual class: inhibitors; also: % is scaled to controls: 0 for no effect and ±100 for the full control effect
#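 Two reagent solutions held at 4 deg C in the dark were dispensed, compounds pinned at 23 nl, and the mixture incubated 2 h at room temperature. Read-out: fluorescence polarization of VDR–SRC2-3 peptide binding.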
# * hit, by the source's call; ? = inconclusive; . = not tested or not shown; [ ] = remark or other dose. Calls follow the shape of the dose curve; as a rule, active = well fitted curve in the direction sought with a large enough effect; inconclusive = small, poorly fitted or top-dose-only effect, or another doubt; inactive = no such curve, though single readings can be large; an effect the other way counts as inactive or inconclusive. Potency is read from the fitted curve at half-maximal effect.
SMILES,HP1b chromo inh,BAZ2B block,JMJD2A Tudor inh,L3MBTL1 inh,PLK1 PBD block,VDR inh
COc1ccccc1N1CCN(C2CCN(C(=O)COc3ccccc3)CC2)CC1,4.2%,50.1µM*,-17.6%,-1.0%,-12.4%,16.9%
C=CCOc1ccc(/C=C2\SC(=S)N(NS(=O)(=O)c3ccccc3)C2=O)cc1,-25.1%,50.1µM*,?,.,21.2µM*,?
COc1cccc(-c2ccc3ncnc(N(C)C)c3c2)c1,.,.,.,.,.,-21.6%
O=C(c1ccccc1)N1CCN(Cc2cccc(Oc3ccccc3)c2)CC1,-10.9%,50.1µM*,39.8µM*,0.1%,23.8µM*,?
O=C(COC(=O)c1ccccn1)Nc1ccccc1OC(F)F,20.5%,50.1µM*,56.2µM*,.,-4.7%,-16.0%
Nc1ccc(O)cc1C(=O)OCC(=O)C12CC3CC(CC(C3)C1)C2,-19.5%,50.1µM*,?,?,-16.7%,5.8%
O=C(NCCc1ccccc1)c1ccc2c(c1)CCN2S(=O)(=O)c1ccc(Cl)cc1,15.9%,-1.6%,-9.1%,.,.,1.5%
CS(=O)(=O)c1ccccc1-c1nnc(NC(=O)c2cccc(N3C(=O)CCC3=O)c2)o1,12.9%,79.4µM*,2.51µM*,-7.4%,-13.7%,-5.5%
COc1cccc(CNC(=O)CN2C(=O)N(c3cc(C)ccc3C)S(=O)(=O)c3ccccc32)c1OC,22.8%,-10.7%,-18.0%,.,.,8.8%
Cc1cc(C)c(C)c(OCCNCc2ccccc2)c1,-7.6%,20µM*,3.55µM*,-1.4%,-1.0%,2.7%
COc1ccc(C2CC(c3ccc(OC)c(OC)c3)=NN2S(C)(=O)=O)cc1 (centres undefined),-21.3%,-0.5%,-9.6%[11.4 µM],8.3%,26.7µM*,?
O=C(O)c1ccc(S(=O)(=O)N[C@H](Cc2ccc(O)cc2)C(=O)O)cc1,.,-6.3%,-19.3%,?,.,.
O=C(CCN1C(=O)/C(=C\c2ccccc2)SC1=S)Nc1ccc(C(=O)O)cc1,-30.3%,56.2µM*,?,.,-14.6%,-1.0%
COc1ccc(CN(Cc2ccccc2)C(=O)c2ccc(OC)cc2O)cc1,.,.,-34.7%,.,.,.
CC1CCN(c2nn3c(=O)c(C(=O)NC(C)C)cnc3s2)CC1,19.7%,2.7%,-1.3%,.,.,9.1%
CCN(C(=O)c1oc2ccc(S(=O)(=O)N3CCCCCC3)cc2c1C)c1ccccc1,67.1%,24.0%,-15.6%,.,.,-3.5%
CN(CC(=O)Nc1cccc(C#N)c1)S(=O)(=O)c1cc2c(cc1Cl)NC(=O)CO2,31.9%,-5.1%,-21.7%,.,.,9.9%
Cc1ccc(S(=O)(=O)N2N=C3CCCCC3C2(O)C(F)(F)F)cc1 (centres undefined),11.6%,-15.4%,-9.3%,9.3%,-19.1%,4.0%
CCOC(=O)C1CCN(C(=O)CSc2ccccc2)CC1,?,2.1%,50.1µM*,.,?,-14.3%
CCOc1ccccc1NC(=O)CN1C(=O)CC(c2ccc(OC)c(OC)c2)Sc2ccccc21 (centres undefined),21.5%,-19.0%,-22.2%,.,.,3.0%
O=C1OCC2=C1C(c1ccc(F)cc1)Sc1ccccc1N2 (centres undefined),70.6%,7.1%,-20.9%,.,2.2%,3.2%
Cc1ccc(CNC(=O)c2ccc3c(c2)N(Cc2ccccc2Cl)C(=O)CS3)cc1,23.9%,-0.5%,8.2%,.,.,-10.6%
COC(=O)Cc1[nH]n(-c2ccccc2)c(=O)c1C(C)=Nc1ccccc1,0.1%,-30.3%,-22.7%,1.6%,-0.3%,-0.9%
CC(C)OC(=O)c1cc2c(ccn2C)n1CC(=O)N(Cc1ccccc1)c1ccc(F)cc1,?,39.8µM*,17.8µM*,-16.3%,-3.6%,-10.5%
COc1cc(CN2CC(=O)N(c3cc(Cl)ccc3C)C2=S)cc(OC)c1OC,12.0%,-18.1%,?,.,15µM*,?
SMILES,HP1b chromo inh,BAZ2B block,JMJD2A Tudor inh,L3MBTL1 inh,PLK1 PBD block,VDR inh
COC(=O)c1sccc1NC(=O)c1ccc2c(c1)OCO2,27.6%,-19.6%,-13.4%,.,-4.7%,0.8%
COCCCN(C(=S)Nc1cc(Cl)cc(Cl)c1)C(C)c1ccccn1 (centres undefined),36.1%,3.9%,36.1%,.,16.8µM*,?
CCc1cc(-c2n[nH]c(=S)n2N)n(C)n1,?,79.4µM*,8.91µM*,5.6%,-5.1%,-17.9%
COc1ccccc1NC(=O)CSc1ncc2c(n1)-c1ccccc1N(Cc1ccccc1C)S2(=O)=O,4.5%,-19.0%,-15.6%,.,.,-6.8%
COc1ccc(CCN2CC(C(=O)Nc3ccc4c(c3)OCO4)CC2=O)cc1OC (centres undefined),?,?,79.4µM*,.,?,-16.5%
CC1=C(C(=O)OCC2CCCCC2)C(c2ccc(Cl)cc2)CC(=O)N1 (centres undefined),10.2%,-12.3%,-15.8%,.,.,-15.9%
O=C(Nc1nnc(-c2ccccc2)o1)c1ccc(Cl)cc1,22.2%,0.7%,-17.0%,.,-6.8%,-2.2%
CC1(C)C(=O)C=C[C@@]2(C)C1C=C[C@@]1(C)C2CC[C@@]2(C)C(c3ccoc3)OC(=O)C3OC312 (some centres undefined),.,.,.,.,.,3.55µM*
CCc1ccc(-c2nn(CC(=O)Nc3ccccc3)c3c2cnc2ccc(F)cc23)cc1,53.5%,-10.5%,-12.7%,.,.,-4.1%
O=C1CC(Nc2ccc(N3CCOCC3)cc2)C(=O)N1c1cccc(C(F)(F)F)c1 (centres undefined),-14.9%,56.2µM*,?,?,-15.4%,-29.8%
COc1cc(C2C(C#N)=C(N)Oc3cc(C)oc(=O)c32)cc2c1OCO2 (centres undefined),18.6%,56.2µM*,-14.5%[57.1 µM],.,-24.1%,-7.1%
COc1ccc(Br)c2c1-c1nc(NC(=O)c3ccc(F)cc3)sc1C2,33.8%,70.8µM*,-25.5%,.,.,-5.7%
CN(C)CCCNCC(=O)NN(c1ccccc1)c1ccccc1,-31.9%,31.6µM*,0.794µM*,.,6.3%,8.3%
CCCn1c(SCC(=O)NCc2ccc(F)cc2)n[nH]c1=O,-13.6%,-12.6%,44.7µM*,3.0%,21.2µM*,3.4%
CC(NC(=O)CN1C(=O)c2cccnc2Oc2ccc(Cl)cc21)c1ccccc1 (centres undefined),12.8%,3.5%,-21.1%,.,.,5.3%
COc1cc(C(=O)N2CCN(C3=NS(=O)(=O)c4ccccc43)CC2)cc(OC)c1OC,.,.,.,.,1.6%,.
O=C(Cn1cccc1C(=O)c1ccccc1)NCc1cccc(Cl)c1,5.0%,-2.9%,?,.,23.8µM*,-20.6%
CCCN(CC(=O)Nc1ccccc1OC)Cc1c(O)ccc2ccccc12,?,?,56.2µM*,.,9.47µM*,?
CCc1ccc(CN(Cc2ccco2)C(=O)c2cc(-c3ccc(C)c(F)c3)on2)cc1,32.6%,?,-17.2%,.,.,9.8%
N#Cc1cc2c(N)c(C(=O)Nc3ccccc3)sc2nc1N,.,?,.,-0.9%,.,.
C#CCOCCOCCOCCNc1nc(N2CCN(C(=O)[C@H]([C@@H](C)CC)n3cc([C@@H](N)CO)nn3)CC2)nc(N2CCN(C(=O)[C@H](Cc3ccc(O)cc3)n3cc([C@@H](N)C(C)CC)nn3)CC2)n1 (some centres undefined),39.1%,35.5µM*,35.5µM*,?,2.8%,0.5%
COc1ccc(/C=C(\C#N)C(=O)Nc2cccnc2)cc1,37.9%,7.3%,-1.4%,10.9%,2.5%,-4.7%
O=[N+]([O-])c1ccc(-[n+]2ccc3ccccc3c2)c([N+](=O)[O-])c1,-13.6%,-9.9%,?,-13.1%,23.8µM*,79.4µM*
COc1ccc(Br)cc1/C=N/n1c(-c2ccccc2)n[nH]c1=S,30.5%,-34.9%,?,-4.3%,-11.3%,-4.0%

# Screens (PubChem BioAssay)
